“And” between values parts separate entries of the source, which are not always exact repeats. Equal values may be shown once. About 79,000 compounds went through this panel and 15% of them were active in at least one assay; those are over-represented in the sample as a whole. More than one record can exist for a structure, and the calls need not agree. The source made the active and inactive calls. Rule as the data show it: active = growth inhibition above about 70%; inactive = the rest. Where a SMILES comes first, the peptide text is derived from it. [ ]: non-standard residue; d: D form. ξ: configuration not given here. ξI = CCC(C)C(N)C(=O)O

Assay [1] can be described thus: NCI Yeast Anticancer Drug Screen. Data for the mec2-1 strain (AID 157). The note with it: S. cerevisiae mec2-1 strain, stronger effect = higher value. In a few lines:
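mec2-1 yeast strain, carrying an alteration in DNA damage repair or cell cycle control, was exposed to compounds; growth inhibition was measured relative to vehicle-treated controls.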

Assay [2] in a line: NCI Yeast Anticancer Drug Screen. Data for the sgs1 mgt1 strain (AID 161).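 Also: 0% = growth of cultures given vehicle only.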 The note with it: S. cerevisiae sgs1 mgt1 strain, stronger effect = higher value. In a few lines: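 This yeast growth screen uses a strain with defined DNA-repair lesions; compound-treated growth is compared with vehicle-treated growth.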
Assay [3] is described as follows: NCI Yeast Anticancer Drug Screen. Data for the cln2 rad14 strain (AID 165).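 Also: 0% = growth equal to vehicle treated cultures.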 The settings on record: S. cerevisiae cln2 rad14 strain, stronger effect = higher value. The method in brief: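 Yeast carrying cln2 and rad14 alterations (cell cycle control and DNA damage repair) were exposed to compounds. Growth inhibition was measured against vehicle-treated controls.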
A short description of assay [4]: NCI Yeast Anticancer Drug Screen. Data for the bub3 strain (AID 167). The note with it: S. cerevisiae bub3 mutant strain, stronger effect = higher value. In a few lines:
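Mutant yeast screening strain plus compound; vehicle-treated cultures serve as the 0% inhibition reference.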

A short description of assay [5]: NCI Yeast Anticancer Drug Screen. Data for the mlh1 rad18 strain (AID 175). The note with it: S. cerevisiae mlh1 rad18 strain growth inhibition, stronger effect = higher value. In a few lines: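 Growth inhibition of the yeast strain was measured after compound exposure and expressed relative to vehicle-treated controls. The strain carries defined defects in DNA damage repair.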

Assay [6] can be described thus: NCI Yeast Anticancer Drug Screen. Data for the rad50 strain (AID 155).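 Also: 0% = growth of vehicle-only cultures of the same strain.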 The settings on record: S. cerevisiae rad50 strain growth inhibition, stronger effect = higher value. In a few lines:
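Vehicle-treated cultures provide the reference for the growth inhibition reported for compound-exposed, repair-deficient yeast.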

Setting [7] is: at 5.0 µM (retest, dose inferred, filed as 0.5).
Where [8] appears, read: at 50.0 µM (retest, dose inferred, filed as 5.0).

In the case of `C=C1C(=O)N2c3ccccc3C(C)(C)C2(S)C(=O)N1C` (stereo unspecified), the growth inhibition is 3% (inactive) in assay [1] (setting [7]); 86% (active) in assay [1] (setting [8]); 95.6% (active) in assay [1] (at 50.0 µM); 3% (inactive) in assay [2] (setting [7]); 67% (inactive) in assay [2] (setting [8]); 96.5% (active) in assay [2] (at 50.0 µM). Further, the growth inhibition is -9% (inactive) in assay [3] (setting [7]); 40% (inactive) in assay [3] (setting [8]); 63.9% (inactive) in assay [3] (at 50.0 µM); -5% (inactive) in assay [4] (setting [7]); 78% (active) in assay [4] (setting [8]); 93.6% (active) in assay [4] (at 50.0 µM). Besides, the growth inhibition was 5% (inactive) in assay [5] (setting [7]), 83% (active) in assay [5] (setting [8]) and 96.7% (active) in assay [5] (at 50.0 µM).

For the compound `Oc1c(Cl)cc(Cl)cc1Cc1cc(Cl)cc(Cl)c1O`, the growth inhibition in assay [1] (setting [7]) is 86% (active) and 85% (active); in assay [1] (setting [8]), 99% (active); in assay [1] (at 50.0 µM), 98.8% (active) and 99.2% (active); in assay [2] (setting [7]) it was 92% (active) and 85% (active); in assay [2] (setting [8]), 98% (active); in assay [2] (at 50.0 µM), 98.1% (active) and 99.4% (active). Also, the growth inhibition in assay [3] (setting [7]) was 97% (active) and 84% (active); in assay [3] (setting [8]), 99% (active) and 98% (active); in assay [3] (at 50.0 µM) it was 99% (active); in assay [5] (setting [7]), 94% (active) and 89% (active); in assay [5] (setting [8]), 98% (active); in assay [5] (at 50.0 µM), 98.5% (active) and 99.2% (active).

Take `Cc1n(Cc2ccccc2)c2c([n+]1C)C(=O)c1ccccc1C2=O`: the growth inhibition in assay [1] (setting [7]) is 50% (inactive); in assay [1] (setting [8]) it was 98% (active); in assay [1] (at 50.0 µM) it was 91.8% (active); in assay [2] (setting [7]) it was 55% (inactive); in assay [2] (setting [8]) it was 98% (active); in assay [2] (at 50.0 µM), 91.2% (active). Further, the growth inhibition was 34% (inactive) in assay [3] (setting [7]); 92% (active) in assay [3] (setting [8]); 89.2% (active) in assay [3] (at 50.0 µM); 72% (active) in assay [4] (setting [7]); 98% (active) in assay [4] (setting [8]); 89.2% (active) in assay [4] (at 50.0 µM). For the same compound, the growth inhibition in assay [5] (setting [7]) is 78% (active); in assay [5] (setting [8]), 97% (active).

For the compound `O=C1OC(c2ccccc2)C(c2ccccc2)=C1c1ccccc1` (stereo unspecified), the growth inhibition in assay [1] (setting [7]) was -18% (inactive); in assay [1] (setting [8]) it was 92% (active); in assay [1] (at 50.0 µM), -2.8% (inactive); in assay [2] (setting [7]), -3% (inactive); in assay [2] (setting [8]), 91% (active); in assay [2] (at 50.0 µM), 7.1% (inactive). The growth inhibition was -2% (inactive) in assay [3] (setting [7]); 86% (active) in assay [3] (setting [8]); -29% (inactive) in assay [3] (at 50.0 µM); 9% (inactive) in assay [4] (setting [7]); 91% (active) in assay [4] (setting [8]); 9% (inactive) in assay [4] (at 50.0 µM). Besides, the growth inhibition in assay [5] (setting [7]) was 4% (inactive); in assay [5] (setting [8]), 90% (active); in assay [5] (at 50.0 µM) it was 3.65% (inactive).

With `OCC(O)C(O)C(O)C(O)CO` (stereo unspecified) (tested in a mixture with another compound), the growth inhibition in assay [2] (at 50.0 µM) was 0.35% (inactive) [middle of 6 runs]; in assay [5] (at 50.0 µM), 13.2% (inactive) [middle of 6 runs].

Regarding `NC(CSCc1ccccc1)C(=O)O` (stereo unspecified), the figures for the growth inhibition in assay [4] (at 50.0 µM) and in assay [5] (at 50.0 µM) were -6% (inactive) [middle of 4 runs] and 0.9% (inactive) [middle of 4 runs], respectively.

Regarding `CCC(C)C(NC(=O)CN)C(=O)O` (stereo unspecified) (H-Gly-[ξI]-OH), the growth inhibition in assay [6] (at 50.0 µM) is 6.95% (inactive) [middle of 4 runs]; in assay [1] (at 50.0 µM) it was -3% (inactive) [middle of 4 runs]; in assay [5] (at 50.0 µM) it was -17.8% (inactive) [middle of 4 runs].

In the case of `CC1CC[P+](c2ccccc2)(c2ccccc2)c2c1ccc1ccccc21` (stereo unspecified), the growth inhibition was 54% (inactive) in assay [1] (setting [7]); 98% (active) in assay [1] (setting [8]); 90.2% (active) in assay [1] (at 50.0 µM); 81% (active) in assay [2] (setting [7]); 98% (active) in assay [2] (setting [8]); 91.2% (active) in assay [2] (at 50.0 µM). In addition, the growth inhibition is 30% (inactive) in assay [3] (setting [7]); 97% (active) in assay [3] (setting [8]); 88.8% (active) in assay [3] (at 50.0 µM); 67% (inactive) in assay [4] (setting [7]); 99% (active) in assay [4] (setting [8]); 88.6% (active) in assay [4] (at 50.0 µM). The growth inhibition in assay [5] (setting [7]) was 64% (inactive); in assay [5] (setting [8]), 97% (active).

As for `COC1OCC(O)C(O)C1O` (stereo unspecified), the growth inhibition was -2.4% (inactive) [middle of 4 runs] in assay [6] (at 50.0 µM); 8.15% (inactive) [middle of 4 runs] in assay [1] (at 50.0 µM); 1.2% (inactive) [middle of 4 runs] in assay [2] (at 50.0 µM); -8.1% (inactive) [middle of 4 runs] in assay [3] (at 50.0 µM); -0.95% (inactive) [middle of 4 runs] in assay [4] (at 50.0 µM); -7.4% (inactive) [middle of 4 runs] in assay [5] (at 50.0 µM).

For the compound `COc1cccc2c1C(=O)c1c(O)c3c(c(O)c1C2=O)CC(O)(C(C)=O)CC3OC1CC(N)C(O)C(C)O1` (stereo unspecified), the growth inhibition was 25% (inactive) in assay [6] (setting [7]); 40% (inactive) in assay [6] (setting [8]); 12% (inactive) in assay [1] (setting [7]); 21% (inactive) in assay [1] (setting [8]); 20% (inactive) in assay [2] (setting [7]); 29% (inactive) in assay [2] (setting [8]). Besides, the growth inhibition in assay [3] (setting [7]) is 14% (inactive); in assay [3] (setting [8]), 9% (inactive); in assay [4] (setting [7]) it was 36% (inactive); in assay [4] (setting [8]) it was 40% (inactive); in assay [5] (setting [7]) it was 23% (inactive); in assay [5] (setting [8]) it was 28% (inactive).

As to `CC(C)C(N)C(=O)NC(C(=O)NC(C(=O)O)C(C)C)C(C)C` (stereo unspecified), the growth inhibition in assay [6] (at 50.0 µM) was -1.6% (inactive) [middle of 6 runs]; in assay [1] (at 50.0 µM), 6.8% (inactive) [middle of 6 runs]; in assay [2] (at 50.0 µM) it was 3.35% (inactive) [middle of 6 runs]; in assay [4] (at 50.0 µM), 6.2% (inactive) [middle of 6 runs].

`O=c1cc[nH]cc1`: the growth inhibition in assay [1] (setting [7]) was -3% (inactive); in assay [1] (setting [8]) it was -7% (inactive); in assay [1] (at 50.0 µM) it was -8.8% (inactive) and 56.6% (inactive); in assay [2] (setting [7]), -5% (inactive); in assay [2] (setting [8]), 2% (inactive); in assay [2] (at 50.0 µM) it was 2.3% (inactive) and 16.9% (inactive). Moreover, the growth inhibition was 3% (inactive) in assay [3] (setting [7]); 5% (inactive) in assay [3] (setting [8]); 1% (inactive) and 24.7% (inactive) in assay [3] (at 50.0 µM); 1% (inactive) in assay [4] (setting [7]); -6% (inactive) in assay [4] (setting [8]); 12.3% (inactive) and 23.3% (inactive) in assay [4] (at 50.0 µM). Moreover, the growth inhibition was 0% (inactive) in assay [5] (setting [7]); 6% (inactive) in assay [5] (setting [8]); -7.05% (inactive) and 81.5% (active) in assay [5] (at 50.0 µM).

Turning to `COc1cccc2c1C(=O)c1c(O)c3c(c(O)c1C2=O)C[C@@](O)(C(C)=O)C[C@@H]3OC1CC(N)C(O)C(C)O1` (stereo partly specified), the growth inhibition is 32% (inactive) in assay [6] (setting [7]); 91% (active) in assay [6] (setting [8]); -11% (inactive) in assay [1] (setting [7]); 90% (active) in assay [1] (setting [8]); 8% (inactive) in assay [2] (setting [7]); 93% (active) in assay [2] (setting [8]). Besides, the growth inhibition in assay [3] (setting [7]) is 23% (inactive); in assay [3] (setting [8]), 85% (active); in assay [4] (setting [7]), 7% (inactive); in assay [4] (setting [8]), 93% (active); in assay [5] (setting [7]), 7% (inactive); in assay [5] (setting [8]), 88% (active).
